Records with an inconclusive call do not appear. Active and inactive are the calls of the source. The call rests on the fitted dose curve; in most records, active means well fitted inhibition curve with a large enough effect; inconclusive means small, poorly fitted or top-dose-only effect; inactive means flat fitted curve, though single readings scatter.
How the values were obtained:
Assay in all cases: Cytotoxic Profiling of Annotated Libraries Using Quantitative High-Throughput Screening (AID 1296008); further: nearly all actives have a fitted effect of over 60% in size
Settings in all cases: Five cell lines viability, CellTiter-Glo ATP luminescence, 48-72 h; max response: stronger effect = lower value
CRL-7250 = system: CRL-7250
Summary of the method: (§1)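 Cells exposed to compounds for 48 or 72 hr at 37 degrees Celsius. Viability read as ATP-coupled luminescence with CellTiter-Glo after 10 min at room temperature.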

HEK293 = system: HEK293
Summary of the method: as §1

HaCat = system: HaCat
Summary of the method: as §1

KB-3-1 = system: KB-3-1
Summary of the method: as §1

NIH3T3 = system: NIH3T3
Summary of the method: as §1

Measured: max response
On the % scale 0 is the no-effect control and ±100 the full control effect.

CCCc1[nH]nc2c1C(c1cc(Cl)cc(Cl)c1O)C(C#N)=C(N)O2 (stereo not given)
inactive: CRL-7250 -0.63% | HEK293 -17.1% | HaCat | KB-3-1 | NIH3T3

CC1=CC23[C@H](C=C(C(=O)O)[C@@H]2COC(=O)[C@]3(O)CO)[C@@H]1C (stereo not given in full)
inactive: CRL-7250 -1.44% | HEK293 2.57% | HaCat -3.69% | KB-3-1 5.88% | NIH3T3

C/C(=C\CC/C(C)=C/CC[C@]1(C)CCc2cc(O)cc(C)c2O1)CC/C=C(\C)C(=O)O
inactive: CRL-7250 0.272% | HEK293 -1.65% | HaCat 4.26% | KB-3-1 -3.09% | NIH3T3

CC(C)=CCC/C(C)=C/CO[C@@H]1O[C@H](CO[C@@H]2O[C@@H](CO)[C@H](O)[C@H]2O)[C@@H](O)[C@H](O)[C@H]1O
inactive: CRL-7250 -10.8% | HEK293 -7.37% | HaCat | KB-3-1 | NIH3T3

COc1cccc(C)c1C(=O)O[C@@H]1C[C@H](O[C@H]2[C@H](O)C[C@H](O[C@@H]3CCC[C@H]4[C@H]3C=C[C@@H]3CCCC/C=C/[C@H]5C=C(C(=O)O)[C@@H](C)C[C@@]56OC(=O)C(=C6O)OC(=O)[C@@]34C)O[C@@H]2C)O[C@H](C)[C@H]1O
inactive: CRL-7250 -2.06% | HEK293 -11.9% | HaCat | KB-3-1 6.21% | NIH3T3

O=C(c1c2ccccc2cc2ccccc12)N1CCC(N2CCC[C@@H](C(=O)N3CCOCC3)C2)CC1
inactive: CRL-7250 2.01% | HEK293 -10.6% | HaCat | KB-3-1 | NIH3T3 -3.13%
